Experimental data published in PubChem BioAssay (NCI).
The panel holds about 83,000 compounds, 20% with a hit somewhere; the sample as a whole holds those more often.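 Cells were grown in 96-well plates and exposed to the test compound at a single concentration for 48 hours; results are reported as percent growth, with values below 10 considered active.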 Unmarked numbers belong to inactive results. The source made the active and inactive calls.

test system: HL-60(TB) leukemia; test: NCI-60 one-dose screen, 48 h (100 = growth as untreated, 0 = no growth, -100 = all killed); details: 10 µM unless noted
Description: Growth inhibition of the HL-60(TB) human tumor cell line is measured as a screen for anti-cancer activity. Cells are grown in 96 well plates and exposed to the test compound for 48 hours. Compounds are tested at a single concentration, which is 10^-5 M for most compounds. The reported endpoint is percent growth (GI% or GIPRCNT), where numbers from 0 - 100% represent growth inhibition, and numbers from -100% - 0 represent cell death. For example, a value of 40 represents 60% growth inhibition. A value of 0 means no net growth occurred over the course of the experiment. A value of -40 indicates 40% of cells at the beginning of the experiment died by the end of the experiment. A value of -100 means all cells are dead at the end of the experiment.
NCI-60 Human Tumor Cell Lines Screen was performed using the standard one-dose NCI protocol, which is described in more detail at https://dtp.cancer.gov/discovery_development/nci-60/default.htm.
Compounds with GIPRCNT values below 10 were considered active. Activity score was based on GIPRCNT using the following formula: […]
Score is 0 for GIPRCNT values of 100 or above, 50 for GIPRCNT values of 0, and 100 for GIPRCNT values of -100.

SMILES | growth
O=C(O)COc1ccc(Cl)c(Cl)c1 | 111%
O=C(N=Nc1c(O)[nH]c2ccccc12)c1cc(-c2ccccc2)on1 | 97.5%
COc1ccc(NC(=O)CCl)cc1 | 69.8%
Nc1ncnc2c1N=C(c1ccc3c(c1)OCO3)CC(c1cccc(Nc3ccnc4cc(C(F)(F)F)ccc34)c1)N2 (stereo not given) | 92.9%
Fc1cccc(-c2nc(-c3c[nH]c4ncccc34)cs2)c1 | 97.2% [100 µM]
O=C(N/N=C\c1ccc(Cl)cc1Cl)c1ccncc1 | 87.6%
Cc1ccc(C(=O)O)o1 | 101%
CCCCCCCCCCCCCCCC[n+]1cccc(C#N)c1 | 30.4%
Oc1ccccc1-c1nnc(COc2ccc(Cl)cc2Cl)o1 | 3.89% (active)
O=C(COc1ccc(/C=C2\Oc3ccccc3C2=O)cc1)Nc1nc2ccccc2s1 | -68.9% (active)
COc1ccc(C(=O)N=Nc2c(O)n(C)c3ccccc23)cc1 | 99.4%
CCn1cc(C(=O)O)c(=O)c2cc(F)c(N3CCN(S(=O)(=O)c4cccc5ccccc45)CC3)cc21 | -46.2% (active)
COc1nc2ccccc2cc1/C=C1/C=C(c2ccccc2)NC1=O | -8.46% (active)
Cc1ccc(NC(=S)N/C=C(\c2ccccc2)S(=O)Cc2ccccc2)c(C)c1 (stereo not given) | 96.8%
COC(=O)[C@]12CC[C@@H](C)[C@H](C)[C@@H]1C1=CC[C@@H]3[C@@]4(C)C(C=O)=C[C@@](C)(COS(C)(=O)=O)C4[C@H](O)C[C@@]3(C)[C@]1(C)CC2 (stereo not given in full) | -34.4% (active)
Cn1c(N2NC(=O)C(N=Nc3ccc(S(N)(=O)=O)cc3)C2=O)nc(-c2ccco2)c(C#N)c1=O (stereo not given) | -41.4% (active)
C=CN(C(=O)N1CCN(c2cc3c(cc2F)c(=O)c(C(=O)O)cn3C2CC2)CC1)c1nc(-c2ccc(OC)cc2)cs1 | -22.9% (active)
CS(=O)(=O)Nc1ccc(Nc2c3ccccc3nc3cc(Cl)ccc23)cc1 | -1.97% (active)
Cc1ccc(S(=O)(=O)OCCCOS(=O)(=O)c2ccc(C)cc2)cc1 | 54.4%
CC/C(=C(/c1ccc(Cl)cc1)c1ccc(OCCN(CC)CC)cc1)c1ccc(OC)cc1 | 33.3%

SMILES | growth
COc1cc(-c2nn(-c3cccc(NC(=O)Nc4ccc(Cl)c(Cl)c4)c3)cc2-c2ccncc2)ccc1Cl | -18.1% (active)
Cc1nc(Nc2ccc(NC(=S)Nc3ccccc3)cc2)nc2nc(Nc3ccc(S(=O)(=O)O)cc3)[nH]c(=O)c12 | 132%
COc1ccc(/C(C)=C(\c2ccc(Cl)cc2)c2ccc(OCCCN(C)C)cc2)cc1 | 67.1%
CC(O)Cc1c[nH]c(=O)[nH]c1=O (stereo not given) | 103%
O=C(c1ccc2ncc(-c3nc(NC4CC4)ncc3F)n2c1)N1CCOCC1 | -30.3% (active)
O=C(O)c1cc2c(s1)C(=O)c1sccc1C2=O | 10.9%
COc1ccc(/C=C2\CS(=O)(=O)C/C(=C\c3ccc(OC)cc3)C2=O)cc1 | -29.8% (active)
CC(=O)Nc1ccc(S(=O)(=O)N2C(=O)CCC2C(=O)Nc2ccc(Br)cc2)cc1 (stereo not given) | 15.5%
Cc1nc(Nc2ccc(NC(=S)Nc3ccccc3)cc2)nc2nc(SCc3ccccc3)[nH]c(=O)c12 | 76%
CNc1ccc(Nc2ccc(S(=O)(=O)O)cc2)c2c1C(=O)c1ccccc1C2=O | 120%
S=C(c1ccc2c(c1)OCO2)N1CCN(c2cccc(Cl)c2)CC1 | 11.9%
CCc1ccc(C(c2ccc(CC)cc2)C(Cl)(Cl)CCl)cc1 | 77.2%
O=C(Nc1ccc(-n2ccc3c(NC(=O)c4ccccc4)ncnc32)cc1)Nc1ccc(Cl)c(C(F)(F)F)c1 | 15.3%
C=COC(=O)C(C)(C)C | 98.9%
COc1cc(Oc2cc(-c3cccnc3)ccc2NC(=O)Nc2ccc(F)cc2F)cc(OC)c1OC | 91.3%
CC(=O)[C@@H]1CC[C@]2(COS(=O)(=O)c3ccc(C)cc3)CC[C@]3(C)[C@H](CC[C@@H]4[C@@]5(C)CCCNC(C)(C)[C@@H]5CC[C@]43C)[C@@H]12 | 28.1%
COc1ccc2c(c1)CC[C@@H]1[C@@H]2CC[C@]2(C)c3c(cc(C#N)c4c3sc3ccccc34)C[C@@H]12 | 91.7%
CC(C)OP(=O)(OC(C)C)c1ncc(-c2ccc(C(F)(F)F)cc2)c(NC2CCCCCC2)n1 | -43.9% [33.3 µM] (active)
O=C1Nc2ccc(Cl)cc2[C@@](C#CC2CC2)(C(F)(F)F)O1 | 96.5%
Nc1nc(NC2CC2)c2ncn(C3C=CC(CO)C3)c2n1 (stereo not given) | 86.6%
